Data on 39 molecules can be found in PubChem BioAssay (Tox21).

SMILES strings stand for the structures. Activity calls are given as the source filed them. The call rests on the fitted dose curve; in most records, active means well fitted activation curve with a large enough effect in the signal ratio in the repeat runs (not every such curve was filed as active); inconclusive means weak or mixed curves, or effect the other way; inactive means no such curve, though single readings can be large or run the other way; the % refers to the signal ratio.
On the % scale 0 is the no-effect control and ±100 the full control effect; potency means the concentration at half of the fitted maximal effect.

Glucocorticoid receptor (Homo sapiens), sequence (P04150 whole entry, looked up): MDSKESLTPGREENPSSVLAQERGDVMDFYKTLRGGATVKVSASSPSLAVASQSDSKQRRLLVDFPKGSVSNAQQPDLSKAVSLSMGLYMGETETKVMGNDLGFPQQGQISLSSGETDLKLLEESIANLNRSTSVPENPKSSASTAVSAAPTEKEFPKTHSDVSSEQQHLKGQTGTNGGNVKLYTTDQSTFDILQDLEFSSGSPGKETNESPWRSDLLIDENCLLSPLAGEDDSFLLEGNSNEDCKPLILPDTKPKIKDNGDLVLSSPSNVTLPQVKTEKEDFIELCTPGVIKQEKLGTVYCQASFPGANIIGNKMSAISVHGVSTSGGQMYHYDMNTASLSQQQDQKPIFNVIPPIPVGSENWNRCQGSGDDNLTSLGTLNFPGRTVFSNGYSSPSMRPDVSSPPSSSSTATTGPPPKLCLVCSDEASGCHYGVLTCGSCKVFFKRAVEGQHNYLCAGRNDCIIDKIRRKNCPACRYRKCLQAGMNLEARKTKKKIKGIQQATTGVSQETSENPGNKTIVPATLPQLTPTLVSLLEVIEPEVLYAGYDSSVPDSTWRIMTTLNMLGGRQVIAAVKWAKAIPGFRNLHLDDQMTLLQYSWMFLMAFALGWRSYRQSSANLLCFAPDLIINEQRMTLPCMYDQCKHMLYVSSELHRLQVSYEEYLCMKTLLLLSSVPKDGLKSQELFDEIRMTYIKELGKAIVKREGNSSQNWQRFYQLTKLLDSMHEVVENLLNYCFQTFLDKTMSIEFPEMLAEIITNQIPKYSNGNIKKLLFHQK

In the assay the target is Glucocorticoid receptor (Homo sapiens) (UniProt P04150). As to the kind of experiment: qHTS assay to identify small molecule agonists of the glucocorticoid receptor (GR) signaling pathway (AID 720691). The following applies: GR-bla HeLa, beta-lactamase reporter ratio, 18 h; activation: at 62.4 µM (top of the series). The method in brief:
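Compounds in DMSO, alongside positive controls, were added to GR-bla HeLa reporter cells and incubated 18 h at 37 C; GRE-driven beta-lactamase was detected by fluorescence after 2 h with FRET substrate at room temperature.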
Background: Quantitative high-throughput screening tests each substance at several concentrations.
In the case of `CCN(CC)CCOc1ccc(-c2nc3cc(Cl)ccc3s2)cc1`, the “activation” value was -7.02% (inactive).

Consider `O=C(O)CCC/C=C\C[C@@H]1[C@@H](/C=C/[C@@H](O)COc2cccc(C(F)(F)F)c2)[C@H](O)C[C@@H]1O`, for which the “activation” value is -1.99% (inactive).

Consider `OCC(O)COc1ccc(Cl)cc1` (centres undefined), for which the “activation” value was 0.0645% (inactive).

`CC(Oc1ccccc1)C(=O)N[C@@H]1C(=O)N2[C@@H]1SC(C)(C)[C@@H]2C(=O)O` (some centres undefined): the “activation” value is 1.25% [at 29.2 µM] (inactive).

`C=CCNC1=C2C[C@@H](C)C[C@H](OC)[C@H](O)[C@@H](C)/C=C(\C)[C@H](OC(N)=O)[C@@H](OC)/C=C\C=C(/C)C(=O)NC(=CC1=O)C2=O`: the “activation” value was -6.17% (inactive).

Consider `COCC(=O)Nc1cc(Sc2ccccc2)ccc1N=C(NC(=O)OC)NC(=O)OC`, for which the “activation” value is -7.8% (inactive).

For `CCCCCCCCCCCCCCCC(=O)OC[C@@H](O)[C@H]1OC[C@H](O)[C@H]1O`, the “activation” value was 1.88% (inactive).

Take `CCN(CC)Cc1cc(Nc2ccnc3cc(Cl)ccc23)ccc1O`: the “activation” value was 1.62% [at 29.2 µM] (inactive).

For `C=CC[C@@H]1/C=C(\C)C[C@H](C)C[C@H](OC)[C@H]2O[C@@](O)(C(=O)C(=O)N3CCCC[C@H]3C(=O)O[C@H](/C(C)=C/[C@@H]3CC[C@@H](O)[C@H](OC)C3)[C@H](C)[C@@H](O)CC1=O)[C@H](C)C[C@@H]2OC`, the “activation” value is -7.22% (inactive).

With `CN(C)CCC=C1c2ccccc2C(C)(C)c2ccccc21`, the “activation” value is 0.0776% (inactive).

As to `CN1CC(O)c2cc(N=NC(N)=O)c(O)cc21` (centres undefined), the “activation” value is -3.14% (inactive).

Consider `CCOC(=O)Cc1cccc(-c2cc(CCCCCCc3ccc(O[C@H]4O[C@H](COC(C)=O)[C@@H](OC(C)=O)[C@H](OC(C)=O)[C@@H]4OC(C)=O)c(-c4cccc(CC(=O)OCC)c4)c3)ccc2O[C@H]2O[C@H](COC(C)=O)[C@@H](OC(C)=O)[C@H](OC(C)=O)[C@@H]2OC(C)=O)c1`, for which the “activation” value is -0.144% (inactive).

Regarding `CCCC(=O)O[C@]1(C(=O)COC(C)=O)CC[C@H]2[C@@H]3C[C@H](F)C4=CC(=O)C=C[C@]4(C)[C@@]3(F)[C@@H](O)C[C@@]21C`, the Potency is 0.0043 µM [inconclusive] (active).

In the case of `C=C1CC2C3CCC4=CC(=O)C=C[C@]4(C)[C@@]3(F)[C@@H](O)C[C@]2(C)[C@@]1(O)C(=O)COC(C)=O` (some centres undefined), the Potency is 0.0151 µM (active).

For `C[C@H]1[C@@H](OC(=O)CCC(=O)O)O[C@@H]2OC3(C)CC[C@H]4[C@H](C)CC[C@@H]1[C@@]24OO3`, the “activation” value is -7.37% (inactive).

For the molecule `OCCO[C@@H]1[C@@H](O)[C@H](O)[C@@H](CO)O[C@@H]1O`, the Potency was 13.4 µM [inconclusive] (active).

With `CN[C@@H]1[C@H](O[C@H]2[C@H](O[C@H]3[C@H](O)[C@@H](O)[C@H](N=C(N)N)[C@@H](O)[C@@H]3N=C(N)N)O[C@@H](C)[C@]2(O)C=O)O[C@@H](CO)[C@H](O)[C@H]1O`, the “activation” value is 0.344% (inactive).

Consider `O=C(Cc1cccs1)N[C@@H]1C(=O)N2C(C(=O)[O-])=C(C[n+]3ccccc3)CS[C@H]12`, for which the “activation” value was -3.29% (inactive).

On to `Clc1cc(Cl)c(OCC#CI)cc1Cl`, for which the Potency was 26.8 µM [inconclusive] (active).

Consider `C[N@+]12CCCC[C@@H]1CCC(=C(c1cccs1)c1cccs1)C2`, for which the “activation” value is -0.48% (inactive).

With `CC1(O)CCC(C(C)(C)O)CC1` (centres undefined), the “activation” value was 0.635% (inactive).

Regarding `CC#CCC(C)[C@H](O)/C=C/[C@@H]1[C@H]2c3cccc(CCCC(=O)O)c3O[C@H]2C[C@H]1O` (some centres undefined), the “activation” value is 1.31% (inactive).

For `CCN(CC)CCCC(C)Nc1cc(/C=C/c2ccccc2Cl)nc2cc(Cl)ccc12` (centres undefined), the “activation” value is -0.964% (inactive).

As to `CCCCC(=O)OCC(=O)[C@]1(O)Cc2c(O)c3c(c(O)c2[C@@H](O[C@H]2C[C@H](NC(=O)C(F)(F)F)[C@H](O)[C@H](C)O2)C1)C(=O)c1c(OC)cccc1C3=O`, the Potency was 7.56 µM (active).

`CC1(C)S[C@@H]2[C@H](NC(=O)C3(N)CCCCC3)C(=O)N2[C@H]1C(=O)O`: the “activation” value is -3.7% (inactive).

Consider `CC[C@]1(O)CC2CN(CCc3c([nH]c4ccccc34)[C@@](C(=O)OC)(c3cc4c(cc3OC)N(C)[C@H]3[C@@](O)(C(N)=O)[C@H](O)[C@]5(CC)C=CCN6CC[C@]43[C@@H]65)C2)C1` (some centres undefined), for which the “activation” value was -3.35% (inactive).

With `CC(=O)Nc1ccc(NC(=S)NC(=O)c2ccc(C(C)(C)C)cc2)cc1`, the “activation” value is -0.61% (inactive).

On to `CO[C@H]1O[C@@H]2O[C@@]3(C)CC[C@H]4[C@H](C)CC[C@@H]([C@H]1C)[C@@]24OO3`, for which the “activation” value was -2.66% (inactive).

For `OC(CN1CCCCC1)c1cc(-c2ccccc2)on1` (centres undefined), the “activation” value is -2.18% (inactive).

Take `CC(C)(C)C1(O)CCN2CC3c4ccccc4CCc4cccc(c43)C2C1` (centres undefined): the “activation” value was -6.75% (inactive).

For the molecule `NC[C@@H]1O[C@H](O[C@H]2[C@@H](O)[C@H](O[C@@H]3[C@@H](O)[C@H](N)C[C@H](N)[C@H]3O[C@H]3O[C@H](CO)[C@@H](O)[C@H](O)[C@H]3N)O[C@@H]2CO)[C@H](N)[C@@H](O)[C@@H]1O`, the “activation” value was -2.28% (inactive).

Turning to `CN(C)c1ccc(C(=C2C=CC(=[N+](C)C)C=C2)c2c(O)c(S(=O)(=O)[O-])cc3cc(S(=O)(=O)O)ccc23)cc1`, the “activation” value was -0.844% (inactive).

Consider `CCN(CC)CCOC(=O)c1ccc(N)cc1Cl`, for which the “activation” value is -1.45% (inactive).

For `CCCCCCCCCCCCCCCCCC(=O)[O][Al]`, the “activation” value is -1.39% (inactive).

`CCC(C)[C@H]1O[C@]2(C=C[C@@H]1C)C[C@@H]1C[C@@H](C/C=C(\C)[C@@H](O[C@H]3C[C@H](OC)[C@@H](O[C@H]4C[C@H](OC)[C@H](NC(C)=O)[C@H](C)O4)[C@H](C)O3)[C@@H](C)/C=C/C=C3\CO[C@@H]4[C@H](O)C(C)=C[C@@H](C(=O)O1)[C@]34O)O2` (some centres undefined): the “activation” value is -9.15% (inactive).

As for `CC(C)NCC(O)COc1ccccc1-n1cccc1` (centres undefined), the “activation” value is 4.09% (inactive).

Take `CC(C)(C)NC(=O)[C@H]1CC[C@H]2[C@@H]3CC=C4C=C(C(=O)O)CC[C@]4(C)[C@H]3CC[C@]12C`: the “activation” value was -8.29% (inactive).

Take `CC1=C(/C=C/C(C)=C/C=C/C(C)=C/C=C/C=C(C)/C=C/C=C(C)/C=C/C2=C(C)C(=O)CCC2(C)C)C(C)(C)CCC1=O`: the “activation” value was 4.05% (inactive).

As for `CCOC(=O)c1cc(-c2ccccc2)nc2ccc(C)cc12`, the “activation” value is 2.26% (inactive).
